# Measurements as given in PMC7862700, “An all-to-all approach to the identification of sequence-specific readers for epigenetic DNA modifications on cytosine”.
# Tests used:
# Test in all cases: DAPPL (digital affinity profiling via proximity ligation, sequencing); 10 mM Tris-HCl pH 7.5, 50 mM NaCl, 1 mM DTT, 4% glycerol, room temperature, 30 min; GST-TFs on glutathione beads, 16-mer random dsDNA library, 0.1% formaldehyde crosslink after washing; high values mean tight binding
# Conditions in all cases: protein: recombinant; tags: N-terminal GST; dsDNA, one strand shown
# ELK1 = target: T1, ELK1 (Homo sapiens, UniProt P19419 1-428)
# T1 sequence: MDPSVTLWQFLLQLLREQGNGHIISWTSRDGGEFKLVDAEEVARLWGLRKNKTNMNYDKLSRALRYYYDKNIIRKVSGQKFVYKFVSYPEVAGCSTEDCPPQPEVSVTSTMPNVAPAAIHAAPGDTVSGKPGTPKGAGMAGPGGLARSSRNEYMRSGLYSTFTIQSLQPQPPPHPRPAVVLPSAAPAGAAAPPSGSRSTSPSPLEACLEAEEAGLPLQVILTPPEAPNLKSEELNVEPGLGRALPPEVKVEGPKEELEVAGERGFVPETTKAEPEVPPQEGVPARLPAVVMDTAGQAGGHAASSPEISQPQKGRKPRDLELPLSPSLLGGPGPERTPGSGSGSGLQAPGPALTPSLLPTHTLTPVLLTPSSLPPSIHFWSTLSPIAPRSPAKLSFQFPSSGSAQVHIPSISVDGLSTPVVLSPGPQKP
# Procedure, shortened: (§1)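 The binding signal reported is, for every hexamer, its read frequency for a factor over its read frequency for the tag-only sample. Reads came from pools of yeast-expressed, GST-fused human transcription factors on glutathione beads, barcoded with DNA and mixed with that sample, which were incubated with 200 nmole of a random double-stranded 16-mer DNA library in Tris/NaCl/DTT/glycerol buffer at room temperature for 30 min. After washing, the pools were crosslinked with 0.1% formaldehyde, proximity-ligated with BsaI/T4 ligase for 1 h at 37 °C, PCR-amplified and sequenced on an Illumina NextSeq500.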
# GABPA = target: T2, GABPA (Homo sapiens, UniProt Q06546 1-454)
# T2 sequence: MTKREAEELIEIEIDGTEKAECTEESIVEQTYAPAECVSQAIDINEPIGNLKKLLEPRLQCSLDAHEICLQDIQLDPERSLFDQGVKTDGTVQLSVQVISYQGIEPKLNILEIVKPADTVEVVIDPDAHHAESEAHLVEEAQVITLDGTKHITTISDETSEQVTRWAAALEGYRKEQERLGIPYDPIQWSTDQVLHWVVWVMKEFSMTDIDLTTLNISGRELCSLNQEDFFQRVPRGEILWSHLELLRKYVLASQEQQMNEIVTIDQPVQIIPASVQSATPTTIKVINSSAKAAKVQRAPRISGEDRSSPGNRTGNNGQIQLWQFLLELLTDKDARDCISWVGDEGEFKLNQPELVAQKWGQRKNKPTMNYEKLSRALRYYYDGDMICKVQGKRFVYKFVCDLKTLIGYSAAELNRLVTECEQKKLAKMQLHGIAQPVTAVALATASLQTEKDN
# Procedure, shortened: as §1
# ERG = target: T3, ERG (Homo sapiens, UniProt P11308 1-479)
# T3 sequence: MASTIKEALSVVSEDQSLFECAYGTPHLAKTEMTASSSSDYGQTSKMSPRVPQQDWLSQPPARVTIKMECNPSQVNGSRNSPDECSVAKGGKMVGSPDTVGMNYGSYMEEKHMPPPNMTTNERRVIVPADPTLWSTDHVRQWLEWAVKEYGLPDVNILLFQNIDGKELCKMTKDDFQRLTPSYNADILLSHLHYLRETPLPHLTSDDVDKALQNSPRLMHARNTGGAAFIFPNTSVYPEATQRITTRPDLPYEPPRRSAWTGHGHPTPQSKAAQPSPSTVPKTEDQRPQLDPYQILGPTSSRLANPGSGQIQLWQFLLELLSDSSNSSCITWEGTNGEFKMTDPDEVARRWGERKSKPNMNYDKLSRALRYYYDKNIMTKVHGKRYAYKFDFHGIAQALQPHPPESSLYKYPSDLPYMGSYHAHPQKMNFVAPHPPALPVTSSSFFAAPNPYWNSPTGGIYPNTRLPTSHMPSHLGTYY
# Procedure, shortened: as §1
# ELF1 = ELF1 (Homo sapiens, UniProt P32519 1-619)
# Procedure, shortened: as §1
# EHF = target: T4, EHF (Homo sapiens, UniProt Q9NZC4 1-300)
# T4 sequence: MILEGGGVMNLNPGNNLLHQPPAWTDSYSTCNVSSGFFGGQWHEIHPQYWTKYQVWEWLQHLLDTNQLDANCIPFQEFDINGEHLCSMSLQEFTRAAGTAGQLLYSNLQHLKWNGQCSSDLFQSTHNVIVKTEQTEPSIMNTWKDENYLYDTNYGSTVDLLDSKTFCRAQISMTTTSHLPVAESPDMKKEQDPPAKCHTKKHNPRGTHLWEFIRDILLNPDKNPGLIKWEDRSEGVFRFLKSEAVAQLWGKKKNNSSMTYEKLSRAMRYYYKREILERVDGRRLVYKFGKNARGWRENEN
# Procedure, shortened: as §1
# SPIB = SPIB (Homo sapiens, UniProt Q01892 1-262)
# Procedure, shortened: as §1
# ELK3 = target: T5, ELK3 (Homo sapiens, UniProt P41970 1-407)
# T5 sequence: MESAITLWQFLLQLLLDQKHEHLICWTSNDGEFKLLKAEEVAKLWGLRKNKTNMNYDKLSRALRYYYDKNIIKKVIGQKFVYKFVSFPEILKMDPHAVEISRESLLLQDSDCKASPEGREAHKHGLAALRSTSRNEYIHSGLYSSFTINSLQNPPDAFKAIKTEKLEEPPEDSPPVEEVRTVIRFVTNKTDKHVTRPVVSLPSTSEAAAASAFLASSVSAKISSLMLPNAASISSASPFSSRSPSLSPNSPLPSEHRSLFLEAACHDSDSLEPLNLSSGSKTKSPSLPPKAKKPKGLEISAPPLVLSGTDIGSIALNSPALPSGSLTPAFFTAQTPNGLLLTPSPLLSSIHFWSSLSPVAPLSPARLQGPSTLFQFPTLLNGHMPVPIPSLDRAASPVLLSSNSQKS
# Procedure, shortened: as §1
# SPIC = target: T6, SPIC (Homo sapiens, UniProt Q8N5J4 1-248)
# T6 sequence: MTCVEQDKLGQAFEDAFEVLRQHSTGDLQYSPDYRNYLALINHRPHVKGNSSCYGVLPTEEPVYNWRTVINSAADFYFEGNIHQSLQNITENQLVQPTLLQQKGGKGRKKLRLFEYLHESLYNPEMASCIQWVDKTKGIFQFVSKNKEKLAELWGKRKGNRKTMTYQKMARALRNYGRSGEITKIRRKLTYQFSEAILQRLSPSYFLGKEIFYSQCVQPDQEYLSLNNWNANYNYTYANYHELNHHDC
# Procedure, shortened: as §1
# ELF4 = ELF4 (Homo sapiens, UniProt Q99607 1-663)
# Procedure, shortened: as §1
# ELK4 = target: T7, ELK4 (Homo sapiens, UniProt P28324-2 1-405)
# T7 sequence: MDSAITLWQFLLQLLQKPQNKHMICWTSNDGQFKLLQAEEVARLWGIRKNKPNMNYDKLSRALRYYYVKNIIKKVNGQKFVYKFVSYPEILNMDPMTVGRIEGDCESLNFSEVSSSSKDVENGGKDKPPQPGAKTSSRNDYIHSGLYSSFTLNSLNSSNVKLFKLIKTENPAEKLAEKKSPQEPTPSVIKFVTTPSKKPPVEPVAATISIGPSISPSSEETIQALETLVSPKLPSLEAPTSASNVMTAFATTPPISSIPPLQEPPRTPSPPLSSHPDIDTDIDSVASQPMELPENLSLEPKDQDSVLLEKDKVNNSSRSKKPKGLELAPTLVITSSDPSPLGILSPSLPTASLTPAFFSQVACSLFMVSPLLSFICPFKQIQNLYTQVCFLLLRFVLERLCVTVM
# Procedure, shortened: as §1
# ELF3 = target: T8, ELF3 (Homo sapiens, UniProt P78545 1-371)
# T8 sequence: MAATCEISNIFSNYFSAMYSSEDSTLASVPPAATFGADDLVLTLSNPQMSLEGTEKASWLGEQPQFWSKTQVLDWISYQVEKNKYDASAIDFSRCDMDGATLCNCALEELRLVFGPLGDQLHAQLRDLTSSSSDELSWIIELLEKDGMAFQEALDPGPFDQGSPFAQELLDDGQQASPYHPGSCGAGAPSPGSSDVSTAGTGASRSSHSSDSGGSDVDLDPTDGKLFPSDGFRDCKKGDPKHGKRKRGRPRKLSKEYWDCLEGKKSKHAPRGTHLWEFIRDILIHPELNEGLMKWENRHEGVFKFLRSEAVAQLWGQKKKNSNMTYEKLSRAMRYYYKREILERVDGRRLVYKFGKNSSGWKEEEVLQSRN
# Procedure, shortened: as §1
# ETV1 = ETV1 (Homo sapiens, UniProt P50549 1-477)
# Procedure, shortened: as §1
# ERF = target: T9, ERF (Homo sapiens, UniProt P50548 1-548)
# T9 sequence: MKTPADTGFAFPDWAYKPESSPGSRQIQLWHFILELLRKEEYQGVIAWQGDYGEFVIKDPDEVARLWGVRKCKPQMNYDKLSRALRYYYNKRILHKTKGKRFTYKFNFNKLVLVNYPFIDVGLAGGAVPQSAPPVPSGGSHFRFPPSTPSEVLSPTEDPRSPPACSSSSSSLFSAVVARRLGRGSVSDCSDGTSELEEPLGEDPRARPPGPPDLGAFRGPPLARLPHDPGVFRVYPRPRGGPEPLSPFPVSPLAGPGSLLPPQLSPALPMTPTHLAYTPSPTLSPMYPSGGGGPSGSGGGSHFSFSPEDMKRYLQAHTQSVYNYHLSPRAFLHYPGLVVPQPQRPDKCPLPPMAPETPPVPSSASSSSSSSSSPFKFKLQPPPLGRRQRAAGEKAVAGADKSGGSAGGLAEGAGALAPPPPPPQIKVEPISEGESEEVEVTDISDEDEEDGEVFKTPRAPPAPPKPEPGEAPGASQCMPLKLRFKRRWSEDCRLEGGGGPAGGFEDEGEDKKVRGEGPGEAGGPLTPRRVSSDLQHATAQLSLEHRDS
# Procedure, shortened: as §1
# SPDEF = target: T10, SPDEF (Homo sapiens, UniProt O95238 1-335)
# T10 sequence: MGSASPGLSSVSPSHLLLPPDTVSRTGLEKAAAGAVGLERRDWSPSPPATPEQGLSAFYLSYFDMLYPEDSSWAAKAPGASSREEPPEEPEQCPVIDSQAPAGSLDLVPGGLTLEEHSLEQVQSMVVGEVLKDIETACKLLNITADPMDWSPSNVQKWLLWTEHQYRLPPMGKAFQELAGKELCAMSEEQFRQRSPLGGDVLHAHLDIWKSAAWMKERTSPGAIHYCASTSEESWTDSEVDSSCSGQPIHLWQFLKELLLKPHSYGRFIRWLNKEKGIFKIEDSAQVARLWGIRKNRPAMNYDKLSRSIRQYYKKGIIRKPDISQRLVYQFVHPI
# Procedure, shortened: as §1
# ETV7 = target: T11, ETV7 (Homo sapiens, UniProt Q9Y603 1-341)
# T11 sequence: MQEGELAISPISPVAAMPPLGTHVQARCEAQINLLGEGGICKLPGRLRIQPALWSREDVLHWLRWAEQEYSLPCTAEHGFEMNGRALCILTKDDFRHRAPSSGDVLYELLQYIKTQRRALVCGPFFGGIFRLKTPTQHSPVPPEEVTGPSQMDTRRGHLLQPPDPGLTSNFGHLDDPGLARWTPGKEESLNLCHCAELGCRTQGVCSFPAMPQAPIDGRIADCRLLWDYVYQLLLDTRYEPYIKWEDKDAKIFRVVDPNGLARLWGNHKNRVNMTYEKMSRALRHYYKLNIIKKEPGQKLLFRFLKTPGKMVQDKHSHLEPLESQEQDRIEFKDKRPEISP
# Procedure, shortened: as §1
# ETV3 = target: T12, ETV3 (Homo sapiens, UniProt P41162-2 1-143)
# T12 sequence: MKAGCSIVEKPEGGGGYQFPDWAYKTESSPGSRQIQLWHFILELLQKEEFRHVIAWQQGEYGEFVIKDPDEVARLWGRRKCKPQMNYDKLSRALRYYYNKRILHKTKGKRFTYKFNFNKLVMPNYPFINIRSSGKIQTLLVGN
# Procedure, shortened: as §1
# ETV6 = ETV6 (Homo sapiens, UniProt P41212 1-452)
# Procedure, shortened: as §1
# Sequence of SPIB (Q01892 whole entry): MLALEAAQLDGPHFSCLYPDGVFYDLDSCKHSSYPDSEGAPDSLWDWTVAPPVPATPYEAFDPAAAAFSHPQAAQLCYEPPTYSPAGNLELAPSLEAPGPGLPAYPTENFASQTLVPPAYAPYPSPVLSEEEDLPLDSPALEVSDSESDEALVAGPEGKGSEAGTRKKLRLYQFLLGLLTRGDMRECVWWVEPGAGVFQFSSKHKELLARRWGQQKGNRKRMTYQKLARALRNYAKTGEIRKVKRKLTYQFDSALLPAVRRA
# Sequence of ELF1 (P32519 whole entry): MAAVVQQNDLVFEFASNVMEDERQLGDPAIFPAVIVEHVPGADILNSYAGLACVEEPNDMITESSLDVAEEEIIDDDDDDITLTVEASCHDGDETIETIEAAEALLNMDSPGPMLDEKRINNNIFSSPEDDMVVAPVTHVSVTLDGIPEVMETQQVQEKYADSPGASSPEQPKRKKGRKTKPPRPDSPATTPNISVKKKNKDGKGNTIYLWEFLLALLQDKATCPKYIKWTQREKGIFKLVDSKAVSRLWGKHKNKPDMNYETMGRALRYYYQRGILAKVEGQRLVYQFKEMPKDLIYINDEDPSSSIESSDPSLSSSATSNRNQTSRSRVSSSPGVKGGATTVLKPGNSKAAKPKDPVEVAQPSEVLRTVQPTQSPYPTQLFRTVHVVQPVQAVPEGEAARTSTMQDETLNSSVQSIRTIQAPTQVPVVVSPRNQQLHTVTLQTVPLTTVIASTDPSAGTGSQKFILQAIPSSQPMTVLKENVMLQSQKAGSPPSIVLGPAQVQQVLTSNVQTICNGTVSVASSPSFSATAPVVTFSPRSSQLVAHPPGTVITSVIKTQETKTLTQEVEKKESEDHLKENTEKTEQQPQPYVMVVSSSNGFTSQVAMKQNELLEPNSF
# Sequence of ELF4 (Q99607 whole entry): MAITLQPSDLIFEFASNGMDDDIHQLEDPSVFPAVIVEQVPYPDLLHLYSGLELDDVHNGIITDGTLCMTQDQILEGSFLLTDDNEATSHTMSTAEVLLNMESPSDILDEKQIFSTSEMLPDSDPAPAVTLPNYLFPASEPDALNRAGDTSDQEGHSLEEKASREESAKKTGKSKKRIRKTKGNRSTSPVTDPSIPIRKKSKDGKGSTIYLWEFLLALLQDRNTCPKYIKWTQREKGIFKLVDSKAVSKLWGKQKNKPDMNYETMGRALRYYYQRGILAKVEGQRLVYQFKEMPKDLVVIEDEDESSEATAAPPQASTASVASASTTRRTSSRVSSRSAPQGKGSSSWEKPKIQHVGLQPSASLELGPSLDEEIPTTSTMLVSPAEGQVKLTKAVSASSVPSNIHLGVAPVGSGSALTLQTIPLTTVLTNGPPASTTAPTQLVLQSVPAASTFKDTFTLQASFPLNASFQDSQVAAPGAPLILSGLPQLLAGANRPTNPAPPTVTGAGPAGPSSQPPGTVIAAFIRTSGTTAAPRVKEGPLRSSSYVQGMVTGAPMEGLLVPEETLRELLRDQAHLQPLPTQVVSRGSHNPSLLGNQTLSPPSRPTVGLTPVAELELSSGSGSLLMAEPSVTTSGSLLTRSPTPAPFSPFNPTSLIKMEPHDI
# Sequence of ETV1 (P50549 whole entry): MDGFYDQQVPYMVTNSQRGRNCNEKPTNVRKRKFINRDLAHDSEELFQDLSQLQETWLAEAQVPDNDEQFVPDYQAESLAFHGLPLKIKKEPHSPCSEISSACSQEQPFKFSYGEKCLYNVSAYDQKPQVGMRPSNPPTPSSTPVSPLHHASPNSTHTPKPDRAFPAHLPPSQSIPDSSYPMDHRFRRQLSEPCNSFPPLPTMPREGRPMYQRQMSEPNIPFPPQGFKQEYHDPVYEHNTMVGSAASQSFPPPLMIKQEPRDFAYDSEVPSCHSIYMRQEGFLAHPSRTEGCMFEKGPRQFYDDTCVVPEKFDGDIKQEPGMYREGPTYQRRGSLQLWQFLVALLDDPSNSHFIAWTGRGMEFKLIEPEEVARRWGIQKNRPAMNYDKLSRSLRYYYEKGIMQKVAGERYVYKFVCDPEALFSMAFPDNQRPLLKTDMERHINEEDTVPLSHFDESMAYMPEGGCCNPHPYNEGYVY
# Sequence of ETV6 (P41212 whole entry): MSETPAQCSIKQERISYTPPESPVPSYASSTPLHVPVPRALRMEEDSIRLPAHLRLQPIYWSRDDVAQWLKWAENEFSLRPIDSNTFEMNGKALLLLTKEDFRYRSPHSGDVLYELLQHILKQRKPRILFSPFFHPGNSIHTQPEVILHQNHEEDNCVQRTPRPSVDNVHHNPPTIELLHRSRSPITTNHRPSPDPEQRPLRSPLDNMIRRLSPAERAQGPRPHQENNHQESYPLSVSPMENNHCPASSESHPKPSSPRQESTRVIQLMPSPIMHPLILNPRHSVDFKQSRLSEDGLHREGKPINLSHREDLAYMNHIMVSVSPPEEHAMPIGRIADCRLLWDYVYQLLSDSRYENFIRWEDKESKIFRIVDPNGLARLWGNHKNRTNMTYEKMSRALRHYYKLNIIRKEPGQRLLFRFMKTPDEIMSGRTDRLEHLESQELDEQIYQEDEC
sequence,measurement,setting,value
GCACCT,binding signal,ELK1,"1.01 fold enrichment (6-mer frequency, TF over GST control)"
same,binding signal,GABPA,"1.12 fold enrichment (6-mer frequency, TF over GST control)"
same,binding signal,ERG,"1.07 fold enrichment (6-mer frequency, TF over GST control)"
same,binding signal,ELF1,"1.16 fold enrichment (6-mer frequency, TF over GST control)"
same,binding signal,EHF,"1.18 fold enrichment (6-mer frequency, TF over GST control)"
same,binding signal,SPIB,"1.13 fold enrichment (6-mer frequency, TF over GST control)"
same,binding signal,ELK3,"1.05 fold enrichment (6-mer frequency, TF over GST control)"
same,binding signal,SPIC,"1 fold enrichment (6-mer frequency, TF over GST control)"
same,binding signal,ELF4,"1.13 fold enrichment (6-mer frequency, TF over GST control)"
same,binding signal,ELK4,"1.16 fold enrichment (6-mer frequency, TF over GST control)"
same,binding signal,ELF3,"1.06 fold enrichment (6-mer frequency, TF over GST control)"
same,binding signal,ETV1,"1.1 fold enrichment (6-mer frequency, TF over GST control)"
same,binding signal,ERF,"1.29 fold enrichment (6-mer frequency, TF over GST control)"
same,binding signal,SPDEF,"1.09 fold enrichment (6-mer frequency, TF over GST control)"
same,binding signal,ETV7,"1.11 fold enrichment (6-mer frequency, TF over GST control)"
same,binding signal,ETV3,"1.13 fold enrichment (6-mer frequency, TF over GST control)"
same,binding signal,ETV6,"1.12 fold enrichment (6-mer frequency, TF over GST control)"
